# “And” between values parts separate entries of the source, which are not always exact repeats. Equal values may be shown once. Out of some 350,000 compounds screened, about 1,600 (0.46%) were called active. What follows is part of a selection rich in actives, with near analogues and random picks from the rest. A number with no mark means an inactive call.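 Rule for the calls: active = every replicate reaching a set inhibition limit, whatever the replicate mean (cut at about 25% in these data); inconclusive = mean inhibition reaches that limit but some replicates miss it; inactive = the rest.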
# Molecular target: Protein AF-9 (Homo sapiens) (UniProt P42568)
# Test: inhibitors of AF4 peptide binding to AF9, primary screen, biochemical, AlphaScreen, biotin-AF4 peptide, FLAG-AF9, single point (AID 651704);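 note: 0% = plate neutral control median and 100% = total signal loss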
# Details: at 10 µM, hits give high values
# Protein AF-9 (Homo sapiens), sequence (P42568 whole entry, looked up): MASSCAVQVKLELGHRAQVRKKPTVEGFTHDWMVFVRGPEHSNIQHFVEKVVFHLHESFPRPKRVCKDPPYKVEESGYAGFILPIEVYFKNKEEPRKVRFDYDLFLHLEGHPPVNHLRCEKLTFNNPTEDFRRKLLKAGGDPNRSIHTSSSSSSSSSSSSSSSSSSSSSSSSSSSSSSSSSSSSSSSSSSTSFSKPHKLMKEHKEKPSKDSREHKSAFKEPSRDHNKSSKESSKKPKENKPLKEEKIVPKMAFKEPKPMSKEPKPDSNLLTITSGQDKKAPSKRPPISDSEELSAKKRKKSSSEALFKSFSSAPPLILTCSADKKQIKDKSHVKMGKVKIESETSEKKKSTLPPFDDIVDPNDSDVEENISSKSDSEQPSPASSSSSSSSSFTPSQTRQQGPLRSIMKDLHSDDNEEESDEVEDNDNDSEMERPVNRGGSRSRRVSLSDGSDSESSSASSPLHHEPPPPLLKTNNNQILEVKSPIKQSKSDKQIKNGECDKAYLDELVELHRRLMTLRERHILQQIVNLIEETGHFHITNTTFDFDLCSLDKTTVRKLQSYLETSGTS
row,SMILES,inhibition
1,C[C@@H]1CCCCO[C@H](CN(C)C(=O)Nc2ccc(C(F)(F)F)cc2)[C@@H](C)CN([C@@H](C)CO)C(=O)c2cc(NS(=O)(=O)c3cccs3)ccc2O1,2.48%
2,C#CCOCCOCCOCCNc1nc(N2CCN(C(=O)[C@H](CO)n3cc([C@@H](N)C(C)C)nn3)CC2)nc(N2CCN(C(=O)[C@H](CCC(=O)O)n3cc([C@@H](N)[C@H](C)CC)nn3)CC2)n1,0.229%
3,C/C(=N/NS(=O)(=O)c1ccccc1)c1ccc(NC(=O)C(F)(F)F)cc1,1.28%
4,C=CCOC(=O)[C@H]1[C@@H]2C(=O)O[C@@H](c3ccccc3)[C@@H](c3ccccc3)N2[C@@H](c2ccc(OCCOC(=O)[C@H]3C[C@H]4C(=O)NCC(=O)N4[C@H]3c3ccc(O)cc3)cc2)[C@]12C(=O)Nc1ccccc12,0.736%
5,N#C[C@@H]1[C@@H](c2ccccc2C2=CCCC2)[C@H](CO)N1C(=O)NC1CCCC1,2.11%
6,O=C(NCc1ccccc1)C1CCCN(c2nc3ccsc3c(=O)s2)C1 (stereo unspecified),-3.41%
7,COc1cccc(-c2ccc([C@@H]3[C@H]4CN(C(=O)c5cccnc5)CC(=O)N4[C@H]3CO)cc2)c1,0.197%
8,CCCN1[C@@H]2c3ccc(-c4ccccc4)c(=O)n3C[C@@H]2[C@@H](CO)[C@@H]1C(=O)N(C)C,-2.05%
9,C[C@H](CO)N1C[C@H](C)[C@H](CN(C)Cc2ccc3c(c2)OCO3)OCCCC[C@H](C)Oc2ccc(NC(=O)c3ccccc3)cc2C1=O,4.39%
10,C[C@H](CO)N1C[C@H](C)[C@H](CN(C)Cc2ccc(C(F)(F)F)cc2)Oc2ccc(N(C)C)cc2CC1=O,15.8%
11,COc1ccccc1NC(=O)Nc1nc(CC(=O)Nc2ccccc2F)cs1,0.499%
12,COc1ccc2c3c(n(C)c2c1)[C@@H](CO)N(C(=O)CN1CCOCC1)CC31CN(C(=O)CC2CC2)C1,0.071%
13,COc1ccc2c(c1)c(=Cc1ccc(N(C)C)cc1)c1cc(-c3ccccc3)[n+](C)n12,67.9% (active)
14,CC(=O)c1c(N2CCOCC2)nc(=S)n(-c2cc(C)ccc2C)c1C,11.8%
15,CC(C)NC(=O)N(C)C[C@H]1OCCCC[C@H](C)Oc2ccc(NS(=O)(=O)c3ccc(Cl)cc3)cc2C(=O)N([C@@H](C)CO)C[C@H]1C,-0.682%
16,CCC(=O)Nc1ccc2c(c1)C(=O)N(C)[C@@H]1CC[C@@H](CC(=O)NCCN3CCCCC3)O[C@@H]1CO2,0.544%
17,CCOc1cc(N2CCOCC2)c(OCC)cc1NC(=O)C1=NN(c2cccc(C)c2)C(=O)CC1,31.5% (active)
18,C[C@@H]1CN([C@H](C)CO)C(=O)c2c(c3ccccc3n2C)-c2ccccc2CO[C@H]1CN(C)Cc1ccc(F)cc1,-2.73%
19,Cc1ccc(S(=O)(=O)Nc2ccc3c(c2)C(=O)N([C@@H](C)CO)C[C@@H](C)[C@@H](CN(C)S(=O)(=O)c2ccc(C)cc2)O3)cc1,-1.03%
20,Cc1noc(C)c1NC(=O)N(C)C[C@@H]1OCCCC[C@H](C)Oc2ccc(NC(=O)NC3CCCCC3)cc2C(=O)N([C@H](C)CO)C[C@H]1C,-0.856%
21,O=C(C[C@@H]1CC[C@H]2[C@@H](COC[C@H](O)CN2S(=O)(=O)c2ccccc2)O1)NCCN1CCCC1,-0.246%
22,COc1ccccc1NC(=O)Nc1ccc2c(c1)OC[C@H](C)NC[C@H](C)[C@@H](OC)CN(C)C2=O,1.19%
23,CC(C)C#Cc1ccc([C@H]2[C@@H](CO)N3C(=O)CN(C(=O)Cc4ccccc4)C[C@H]23)cc1,-0.595%
24,CN(C)C(=O)C[C@@H]1C[C@@H]2c3cc(NC(=O)C4CCOCC4)ccc3O[C@@H]2[C@@H](CO)O1,-3.12%

row,SMILES,inhibition
1,O=C(C[C@H]1CC[C@H]2[C@@H](COC[C@H](O)CN2C(=O)Nc2ccc(Cl)cc2)O1)NCC1CC1,2.2%
2,CN1C(=O)c2cc(NC(=O)c3ccno3)ccc2OC[C@H]2O[C@@H](CC(=O)NCC(F)(F)F)CC[C@@H]21,-0.947%
3,COc1cccc2c1C(=O)c1c(O)c3c(c(O)c1C2=O)CC(O)(C(C)=NNC(=O)c1ccc(Cl)c(Cl)c1)CC3OC1CC(N)C(O)C(C)O1 (stereo unspecified),33.8% (active)
4,CCC(=O)N1[C@@H](CO)[C@@H](c2ccccc2)C12CN(C(=O)c1cnccn1)C2,-4.68%
5,COCC#Cc1ccc([C@@H]2[C@H]3CN(C(=O)C4CCOCC4)CC(=O)N3[C@H]2CO)cc1,-0.325%
6,O=C(NCCCN1CCOCC1)c1ccc([N+](=O)[O-])cc1[N+](=O)[O-],-2.14%
7,Cc1cc2oc3ccc(NCCC4CCCN4C)cc3c(=O)c2cc1C (stereo unspecified),27.8% (active)
8,CCCC#Cc1ccc([C@@H]2[C@@H](CO)N3C(=O)CN(C(=O)c4ccncc4)C[C@@H]23)cc1,-2.52%
9,Cc1ccccc1S(=O)(=O)N1CC(=O)N2[C@H](CO)[C@@H](c3ccc(C#Cc4ccccc4)cc3)[C@H]2C1,-0.846%
10,C[C@H]1CN([C@@H](C)CO)C(=O)c2c(c3ccccc3n2C)-c2ccccc2CO[C@H]1CN(C)Cc1ccc2c(c1)OCO2,1.72%
11,CC(C)=CCCC1(C)C=Cc2c(ccc3c2[nH]c2cc(O)c(C)cc23)O1 (stereo unspecified),26.9% (active)
12,COc1cccc(S(=O)(=O)Nc2ccc3c(c2)[C@H]2C[C@H](CC(=O)O)O[C@H](CO)[C@H]2O3)c1,-1.01%
13,COc1ccc2c3c(n(C)c2c1)[C@H](CO)N(C(=O)Nc1c(C)noc1C)CC31CN(CC2CC2)C1,1.61%
14,COc1cccc2sc3cc(NCC[C@@H]4CCCN4C)ccc3c(=O)c12,3.58%
15,C[C@H](CO)N1C[C@H](C)[C@H](CN(C)C(=O)CCN(C)C)OCc2ccccc2-c2c(n(C)c3ccccc23)C1=O,2.11%
16,N#Cc1ccc(-c2ccc(C3[C@@H]4CN(S(=O)(=O)c5ccccc5F)C[C@H]3N4)cc2)cc1 (stereo partly specified),-2.55% and -2.34%
17,O=C1Nc2cc(C(=O)N3CCC(N4CCCCC4)CC3)ccc2S/C1=C\c1ccccc1,32.5% (active)
18,Cc1cc2c(cc1C)NC1(C[C@H]3CCC(=O)N4CC[C@@H](C1)[C@@H]34)C(=NC(C)(C)CC(C)(C)C)N2 (stereo partly specified),54.9% (active)
19,COc1ccccc1NC(=O)N1CCCCN2[C@H](CO)[C@H](c3ccc(C#CC4CC4)cc3)[C@@H]2C1,6.56%
20,Cc1c(C)n(Cc2ccc(Cl)cc2)c2ccc(C(=O)NCCCN3CCOCC3)cc12,26.6% (active)
21,COc1ccccc1NC(=O)N(C)C[C@@H]1Oc2ncc(C#CCC(C)C)cc2C(=O)N([C@@H](C)CO)C[C@@H]1C,-1.7%
22,CO[C@@H]1CN(C)C(=O)c2cc(NS(=O)(=O)c3ccccc3C)ccc2OC[C@@H](C)N(S(C)(=O)=O)C[C@@H]1C,-4%
23,Cc1noc(C)c1COc1ccc(C(=O)NCCOc2ccccc2)cc1,-1.51%
24,O=C(c1ccccn1)N1CC2(C1)[C@@H](c1ccccc1)[C@@H](CO)N2C(=O)C1CCC1,0.755%

row,SMILES,inhibition
1,CCCCNC(=O)CN1C(=O)NC(Cc2ccccc2)(Cc2ccccc2)C1=O,51% (active)
2,COc1cccc(NC(=O)N[C@@H]2CC[C@H](CC(=O)NCc3ccccn3)O[C@H]2CO)c1,-1.32%
3,COc1cccc(CNC(=O)CN2C(=O)NC(Cc3ccccc3)(c3ccccc3)C2=O)c1 (stereo unspecified),-3.3%
4,COc1ccccc1-c1cc(NC(C)=O)c2ncc(-c3ccc(F)cc3)n2c1,-6.86%
5,O=C(c1ccc(F)cc1)n1cc(C(=S)N2CCOCC2)c2ccccc21,9.22%
6,O=S(=O)(NC1CCCCC1N1CCC(O)CC1)c1ccc(Cl)cc1 (stereo unspecified),3.3%
7,COc1ccc(C(=O)C2CCCN(Cc3cccn3-c3ccccn3)C2)c(C)c1 (stereo unspecified),11.3%
8,Cc1cc(Nc2ccc(N3CCOCC3)cc2)c2cccc(C)c2n1,7.78%
9,CCOC(=O)c1ccc(NC(=O)C2CC(=O)N(c3ccc4c(c3)OCCO4)C2)cc1 (stereo unspecified),-0.164%
10,O=[N+]([O-])c1ccccc1NCc1ccccc1Cl,-5.33%
11,C[C@@H]1CN([C@H](C)CO)C(=O)c2cc(-c3ccc(F)cc3)cnc2O[C@@H]1CN(C)Cc1ccc(C(=O)O)cc1,-1.88%
12,C[C@H](CO)N1C[C@H](C)[C@H](CN(C)Cc2ccccc2)OCCCC[C@H](C)Oc2ccc(NC(=O)Cc3ccccc3)cc2C1=O,3.76%
13,N#C[C@@H]1[C@H](c2ccccc2C2=CCCCC2)[C@@H](CO)N1S(=O)(=O)c1cccc(F)c1,-2.55%
14,COc1ccc2c3c([nH]c2c1)[C@H](CO)N(Cc1cccc(F)c1)CC31CCN(CC2CC2)CC1,35.1% (active)
15,CC(=O)Nc1cc(-c2ccc(N3CCN(C)CC3)cc2)cn2c(-c3ccc(F)cc3)cnc12,26.2% (active)
16,COC(=O)c1c(C)oc(C)c1S(=O)(=O)NCc1ccc(Cl)cc1,28.9% (active)
17,CCNC(=O)C[C@@H]1CC[C@@H]2[C@H](COC[C@H](O)CN2S(=O)(=O)c2ccc(Oc3ccccc3)cc2)O1,-1.5%
18,CC(=O)c1cccc(-c2cnc3c(NC=O)cc(-c4cccc(C(=O)N(C)C)c4)cn23)c1,-1.2%
19,Cc1ccc(S(=O)(=O)N2C[C@H](O)COC[C@@H]3O[C@@H](CC(=O)NCC4CCCCC4)CC[C@H]32)cc1,27% (active)
20,O=C(C1CCCCC1)N1CC(=O)N2[C@H](CO)[C@@H](c3ccc(C#Cc4cccc(F)c4)cc3)[C@@H]2C1,-3.43%
21,Cc1ccc(S(=O)(=O)N2CCN(C(=O)N3CCOCC3)CC2)c(C)c1,-6.49%
22,CN(C)C(=O)c1cccc(-c2ccc3c(c2)[C@H]2[C@H](CCN2S(=O)(=O)c2cn(C)cn2)[C@@H](CO)N3)c1,-3.61%
23,O=C(NCCc1cccc(F)c1)C1CCCN(c2nc3ccccc3s2)C1 (stereo unspecified),39.3% (active)

# From PubChem BioAssay AID651704 (Broad Institute, 2012)
